The values that follow come from PubChem BioAssay AID1851 (National Center for Advancing Translational Sciences (NCATS), 2009).

Several values for one entry are separate records, joined by “and”; a condition that tells them apart may be missing. Equal values may be shown once. About 2,600 (16%) of roughly 16,000 compounds were called active. Roughly 20% stayed inconclusive and do not appear here. The call rests on the fitted dose curve; in most records, active means well fitted curve in the direction sought with a large enough effect; inconclusive means small, poorly fitted or top-dose-only effect, or effect the other way; inactive means no such curve, though single readings can be large or run the other way. Only a sample is shown.
On the % scale 0 is the no-effect control and ±100 the full control effect.

In the assay the target is Cytochrome P450 2D6 (Homo sapiens) (UniProt P10635). The experiment in a line: Cytochrome panel assay with activity outcomes. The note with it: recombinant CYP, pro-luciferin dealkylation, luminescence, p450-cyp2d6; series mostly up to 57.1 µM.
Sequence of Cytochrome P450 2D6 (Homo sapiens) (P10635 whole entry, looked up): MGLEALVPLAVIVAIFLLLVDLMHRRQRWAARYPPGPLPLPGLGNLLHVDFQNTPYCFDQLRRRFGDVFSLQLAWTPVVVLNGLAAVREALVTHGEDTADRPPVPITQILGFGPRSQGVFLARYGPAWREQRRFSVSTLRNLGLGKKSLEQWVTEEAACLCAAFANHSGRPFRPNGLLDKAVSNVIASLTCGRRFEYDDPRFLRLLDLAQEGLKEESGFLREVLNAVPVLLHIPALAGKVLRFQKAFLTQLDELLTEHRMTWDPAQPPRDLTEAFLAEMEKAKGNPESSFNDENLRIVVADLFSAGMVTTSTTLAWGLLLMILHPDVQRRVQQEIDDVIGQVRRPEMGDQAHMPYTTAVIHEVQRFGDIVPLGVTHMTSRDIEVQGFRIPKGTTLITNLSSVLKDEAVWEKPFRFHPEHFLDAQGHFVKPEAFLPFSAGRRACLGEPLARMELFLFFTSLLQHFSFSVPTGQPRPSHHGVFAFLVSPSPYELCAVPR
Take `O=C(Nc1cc(C(F)(F)F)ccc1-n1cncn1)c1ccc(Br)cc1`: the AC50 entry was “inactive”. In the case of `NC(=O)c1ccc([N+](=O)[O-])cc1SCc1ccccc1`, the AC50 entry is “inactive”. Take `COc1ccc(C2C(=O)N(C3CCCCCC3)CC(=O)N2Cc2ccccc2)cc1OC` (stereo unspecified): the AC50 entry was “inactive”. On to `Cc1ccc(S(=O)(=O)N[C@H]2COC(=O)[C@@H](Cc3ccccc3)NC(=O)[C@@H](C)COC(=O)C/C=C\[C@@H]2C)cc1`, for which the activity, negative = inhibition was -0.453% [at 11.4 µM] (inactive) and -0.419% [at 11.4 µM] (inactive).

Regarding `CC(=O)c1cc(NC(=O)c2cccc(C(F)(F)F)c2)c(=O)oc1/C=C/N(C)C`, the AC50 result was “inactive”. Regarding `CCOC(=O)c1ccc(Cl)c(NC(=O)c2ccc(-c3ccccc3)cc2)c1`, the AC50 result is “inactive”. For the compound `Cc1nn(-c2ccccc2)c(Cl)c1C(=O)Nc1c(C)n(C)n(-c2ccccc2)c1=O`, the AC50 result is “inactive”.

Consider `O=C(/C=C\c1ccc(O)c(O)c1)O[C@@H](Cc1ccc(O)c(O)c1)C(=O)O`, for which the AC50 entry is “inactive”. As for `CCn1c(CCNC(=O)c2ccc(Cl)cc2Cl)n[nH]c1=S`, the AC50 result was “inactive”. On to `CCCC1(C(=O)OC)C=C2C(=C(c3ccccc3)C(=O)C2C)CN1` (stereo unspecified), for which the AC50 entry was “inactive”.

As for `N[C@@H](Cc1c[nH]c2ccccc12)C(=O)O`, the AC50 result is “inactive”.

Take `Cn1c(=O)c2c(nc(Cl)n2Cc2ccc(Cl)c(Cl)c2)n(C)c1=O`: the AC50 result is “inactive”. For the compound `Cc1cnn(-c2ccc3nnc(-c4ccc(Cl)cc4)n3n2)c1`, the AC50 result is “inactive”. As for `Cc1cc(OC(=O)c2ccc(Cl)cc2)cc(=O)n1C`, the AC50 result is “inactive”.

Regarding `c1ccc(CN2CC[C@@H](CNc3ncnc4ccccc34)C2)cc1`, the half-maximal activity concentration (AC50) was 0.794 µM (active). `CC12CS(=O)(=O)CC1SC(=S)N2c1ccccn1` (stereo unspecified): the AC50 result is “inactive”. With `CCCCOC(=O)CCc1c(C)[nH]c(=O)c(C#N)c1C`, the AC50 result was “inactive”. For the compound `COc1cccc(-c2nc(CS(=O)(=O)CC(=O)NCCCOC(C)C)c(C)o2)c1`, the AC50 entry was “inactive”.

As for `CN(C)CCCN1c2ccccc2Sc2cnccc21`, the half-maximal activity concentration (AC50) was 1.58 µM (active). Same read-out and setting: the value for `Cc1ccc(S(=O)(=O)NC(=O)c2cccn2C)cc1` was “inactive”.

For the compound `CCS(=O)(=O)N1CCC(C(=O)NCc2cccnc2)CC1`, the AC50 entry was “inactive”. In the case of `C=CCSC[C@@H]1Nc2cc(Cl)c(S(N)(=O)=O)cc2S(=O)(=O)N1`, the activity, negative = inhibition was -3.49% [at 25.6 µM] (inactive).

Regarding `CCOc1ccccc1Nc1ccc(N)cc1S(=O)(=O)O`, the activity, negative = inhibition is 0.246% [at 11.4 µM] (inactive). Consider `CN1/C(=C\C=[N+](C)c2ccccc2)C(C)(C)c2ccccc21`, for which the AC50 is 0.316 µM (active). Turning to `COc1ccc(C(=O)NC2(C(F)(F)F)C(=O)Nc3c2c(=O)[nH]c(=O)n3CCc2ccc(OC)c(OC)c2)cc1` (stereo unspecified), the AC50 result is “inactive”. Still for that read-out and setting: as for `O=C(Nc1cccc(-c2cnc3ccccc3n2)c1)c1ccc(Cl)cc1`, the entry is “inactive”; as for `CNC(=O)c1sc(-c2cccnc2)nc1C`, “inactive”. In the case of `c1csc(CNc2ccnc(-c3ccc4c(c3)OCO4)n2)c1`, the concentration at half-maximal activity (AC50) is 0.501 µM (active).

As for `O=C(O)CC[C@@H](C(=O)O)N1C(=O)c2ccccc2C1=O`, the AC50 entry was “inactive”.

With `O=C(O)CCC/C=C\C[C@@H]1CO[C@H](C(F)(F)F)O[C@@H]1c1ccccc1O`, the AC50 result is “inactive”. Still for that read-out and setting: the value for `CCCS(=O)(=O)N1CCN(CC2CC=CCC2)CC1` (stereo unspecified) was 1.12 µM (active); that for `Cc1nn(C)c(Cl)c1NC(=O)OCc1ccc(Cl)cc1Cl` was “inactive”; that for `N/N=C1/c2ccccc2N[C@H]1OC(=O)Nc1ccccc1` was 3.16 µM (active). On the same count and under the same terms, as for `CSc1nc(C)c(CCOC(=O)c2ccccc2)c(=O)[nH]1`, the entry is “inactive”.

`O=C(CSc1ccccc1C(=O)O)NCc1ccco1`: the AC50 entry was “inactive”. With `N#Cc1cc2[nH]c(=O)c(=O)[nH]c2cc1[N+](=O)[O-]`, the AC50 result was “inactive”. For the compound `O=C1CCCC=C1[C@@H](O)COCc1ccccc1`, the activity, negative = inhibition was -20.2% [at 11.4 µM] (inactive).

For `C[C@H]1COC(=O)[C@H]2CCCN2C(=O)[C@@H](C)COC(=O)[C@H](Cc2ccccc2)NC1=O`, the activity, negative = inhibition was 2.57% [at 11.4 µM] (inactive). As for `CCN1C(=O)[C@H]2[C@H]3[C@H](O)[C@H](O)C/C(=N/OC[C@@H](O)[C@H]4O[C@H]5OC(C)(C)O[C@H]5[C@@H]4O)[C@@H]3CC[C@@H]2C1=O`, the activity, negative = inhibition is 7.29% [at 11.4 µM] (inactive). Turning to `O=C(CCN1CCN(CC(=O)Nc2ccccc2Cl)CC1)Nc1ccccc1F`, the AC50 was 1.26 µM (active).

For `O=C(O)CCC(=O)c1ccc2sc3ccccc3c2c1`, the activity, negative = inhibition was -3.63% [at 11.4 µM] (inactive). Take `CC(=O)NCCC(=O)Nc1sc2c(c1-c1nc3ccccc3[nH]1)CCCC2`: the AC50 entry is “inactive”. Still for that read-out and setting: the value for `Cc1ccc(S(=O)(=O)N2CCN(C(=O)CN3CCN(C)CC3)C2)cc1` was “inactive”; that for `CC(C)Oc1ccc(CNC(=O)CC(c2ccccc2)c2cc(Cl)ccc2O)cc1` (stereo unspecified) was 14.1 µM (active); that for `CC(=O)c1cccc(NC(=O)CSCc2ccccc2)c1` was 14.1 µM (active). With `OCCCNCc1ccccn1`, the activity, negative = inhibition was 12.8% [at 11.4 µM] (inactive). Consider `CCNc1ncc2nc(-c3ccc(Cl)cc3)c(=O)n(Cc3ccc(F)cc3)c2n1`, for which the AC50 entry was “inactive”. As to `OCCNCCCOc1cccc(Cl)c1Cl`, the AC50 is 0.158 µM (active).

Consider `Cc1c(C)c(C)c(CC2(C)CSC2)c(CC2(C)CSC2)c1C`, for which the activity, negative = inhibition is 7.89% [at 11.4 µM] (inactive). As for `CCN1C(=O)CC(N2CCN(CC(=O)NC(C)C)CC2)C1=O` (stereo unspecified), the AC50 entry was “inactive”.

In the case of `O=C(c1cccc(F)c1)N1CCC[C@@]2(CCN(c3ccncc3)C2)C1`, the AC50 result is “inactive”.

Turning to `CC(=O)NCCNc1ncncc1-c1ccc(N(C)C)cc1`, the AC50 entry was “inactive”. Take `CCOc1ccc(NC(=S)N(Cc2ccc(N(C)C)cc2)Cc2ccco2)cc1`: the AC50 was 8.91 µM (active).

`CN(C)C(=O)c1ccc(-c2cncnc2NC2CCNCC2)cc1`: the AC50 result is “inactive”.

Turning to `COc1ccccc1CNc1cc(-c2ccccc2OC)ncn1`, the half-maximal activity concentration (AC50) is 20 µM (active). Turning to `COc1ccc(C(=O)NNC(=O)Cc2ccc(-c3ccccc3)cc2)cc1OC`, the AC50 entry was “inactive”. Take `Cc1ccccc1N1C(=O)c2cc(S(N)(=O)=O)c(Cl)cc2N[C@H]1C`: the AC50 entry was “inactive”. Turning to `CN(C)S(=O)(=O)Nc1ccccn1`, the activity, negative = inhibition was -5.07% [at 11.4 µM] (inactive). Turning to `Cc1cccc(CNc2ncnc3ccc(-c4ccc5c(c4)OCO5)cc23)c1`, the AC50 is 0.501 µM (active).

Consider `C[C@H](N=C(NC#N)Nc1ccncc1)C(C)(C)C`, for which the AC50 entry is “inactive”. As for `CCCC(C(=O)OCCN(CC)CC)(c1ccccc1)c1ccccc1`, the AC50 is 63.1 nM (active) and 15.8 nM (active).

Regarding `Clc1ccc(Cc2nc(-c3cccnc3)no2)cc1`, the concentration at half-maximal activity (AC50) is 1.78 µM (active). On to `CO[C@H]1[C@H](O[C@H]2O[C@@H](C)[C@@H](O[C@@H]3C[C@](C)(O)[C@H](OC(=O)CC(C)C)[C@H](C)O3)[C@@H](N(C)C)[C@@H]2O)[C@@H](CC=O)C[C@@H](C)[C@@H](O)/C=C\C=C/C[C@@H](C)OC(=O)C[C@H]1OC(C)=O`, for which the AC50 entry was “inactive”. Take `CNc1ncc(C(=O)c2ccccc2)s1`: the AC50 entry was “inactive”.

On to `CC(CO)(CO)N=Cc1cc(I)cc(I)c1O`, for which the activity, negative = inhibition is 3.56% [at 11.4 µM] (inactive). On to `O=S(=O)(O)c1cc(N=[N+]([O-])c2cc(S(=O)(=O)O)c3ccccc3c2)cc2ccccc12`, for which the activity, negative = inhibition is -20.1% [at 11.4 µM] (inactive). As to `C=CCn1c(P(=O)(O)c2ccccc2)nc2ccccc21`, the AC50 result was “inactive”. As for `CC(C)(C)N(NC(=O)Nc1ccccc1)C(=O)c1ccccc1Cl`, the AC50 result was “inactive”. `COc1ccccc1CNc1ncncc1-c1ccc2c(c1)OCO2`: the AC50 is 2.51 µM (active). With `CCc1nnc(NC(=O)CSc2nc3cc4c(cc3cc2C)OCCO4)s1`, the AC50 entry was “inactive”. Still for that read-out and setting: the value for `O=S(=O)(c1cccc2cnccc12)N1CCNCC1` was “inactive”; that for `COC(=O)COc1ccc(/C=C2/SC(=O)N(CC(=O)N3CCCC3)C2=O)cc1Br` was “inactive”; that for `Fc1ccc(Cn2c(SCc3ccc(F)c(C(F)(F)F)c3)nnc2C(F)(F)F)cc1` was 15.8 µM (active). With `O=C(O)c1cc(-c2ccc(-c3ccc(-c4cc(C(=O)O)c5cc(Cl)ccc5n4)cc3)cc2)nc2ccc(Cl)cc12`, the activity, negative = inhibition is 16.7% [at 11.4 µM] (inactive). `COC(=O)CCC(=O)NNC(=O)CCCOc1ccc(Cl)cc1Cl`: the AC50 entry was “inactive”. On to `CC1CC2(CCCCC2)N2C(=O)C(=O)c3cccc1c32` (stereo unspecified), for which the AC50 was 7.94 µM (active). Same read-out and setting: the value for `CN1[C@H](CC(=O)c2ccccc2)CCC[C@H]1C[C@H](O)c1ccccc1` was 25.1 µM (active); that for `Cn1cc(C(=O)c2ccc(Cl)cc2Cl)cc1C(=O)O` was “inactive”. Take `Cc1c(N(C)C)c(=O)n(-c2ccccc2)n1C`: the activity, negative = inhibition was 1.13% [at 25.6 µM] (inactive).

`CCOc1cc(NC(=S)Nc2cccc(C)c2)c(OCC)cc1NC(=O)CC(C)C`: the AC50 result is “inactive”. For `CN(C)CCOC(=O)[C@@H](c1ccccc1)C1(O)CCCC1`, the AC50 entry is “inactive”. On the same count and under the same terms, the value for `Cn1cccc1C(=O)N1CCC2(CCCN(Cc3ccc(C#N)cc3)C2)CC1` was “inactive”.

Regarding `CCCn1c(=O)c2c(ncn2C)n(CCC)c1=O`, the AC50 entry is “inactive”. Take `CCOc1cc2[nH]c(=O)n(CCC(=O)NCc3ccc(OC)cc3)c(=O)c2cc1OCC`: the AC50 entry is “inactive”. As to `O=C(Nc1ccccc1Cl)c1ccn[nH]1`, the AC50 result was “inactive”. Turning to `CCCCNN`, the activity, negative = inhibition is -18.7% [at 11.4 µM] (inactive). Consider `COc1ccc(CNc2cc(-c3ccccc3CN(C)C)ncn2)c(OC)c1`, for which the AC50 was 12.6 µM (active). For `Cc1cc(C(F)(F)F)n2nc(-c3cnn(C)c3C(F)(F)F)c(Cl)c2n1`, the AC50 result is “inactive”.

Consider `C[C@@H](c1ccccc1)N1C(=O)[C@H]2[C@H]3[C@H](O)[C@H](O)C/C(=N/OC[C@@H](O)COCc4ccco4)[C@H]3CC[C@@H]2C1=O`, for which the activity, negative = inhibition is -0.906% [at 11.4 µM] (inactive). With `Cc1ccc(C(=O)c2cn(-c3ccc(F)c(Cl)c3)nn2)cc1`, the AC50 result is “inactive”.

In the case of `Cc1cc(C(F)F)n2nc(C(=O)Nc3cccnc3Cl)nc2n1`, the AC50 entry was “inactive”. With `C[N+](C)(C)CCCSc1nc2ccccc2[nH]1`, the activity, negative = inhibition was 11.4% [at 11.4 µM] (inactive). With `COc1ccccc1CNc1ccnc(-c2ccccc2OC)n1`, the half-maximal activity concentration (AC50) is 1.58 µM (active).

As to `Cc1ccc(NC(=O)N(Cc2ccco2)C(C)c2ccco2)cc1C` (stereo unspecified), the AC50 entry is “inactive”.

For `C[C@H]1CC[C@H]2C(=O)N3[C@H](c4ccc(Br)cc4)[C@@H](C)CC[C@H]3C(=O)N2[C@@H]1c1ccc(Br)cc1`, the activity, negative = inhibition was -7.03% [at 11.4 µM] (inactive).

Consider `Cc1cc(NC(=S)Nc2ccccc2)ccc1Br`, for which the AC50 was 2 µM (active).

The AC50 is the concentration giving half of the maximal activity seen.
